Measured values as given in the supplement of paper PMC10681739.

What was measured:
ETS1 [1] = target: T1, ETS1 (UniProt P14921); assay: ETS1 binding intensity (PBM fluorescence), ETS1 alone (arbitrary fluorescence units); higher = stronger binding; conditions: ETS1 concentration 1 nM; RUNX1 concentration 0 nM
T1 sequence: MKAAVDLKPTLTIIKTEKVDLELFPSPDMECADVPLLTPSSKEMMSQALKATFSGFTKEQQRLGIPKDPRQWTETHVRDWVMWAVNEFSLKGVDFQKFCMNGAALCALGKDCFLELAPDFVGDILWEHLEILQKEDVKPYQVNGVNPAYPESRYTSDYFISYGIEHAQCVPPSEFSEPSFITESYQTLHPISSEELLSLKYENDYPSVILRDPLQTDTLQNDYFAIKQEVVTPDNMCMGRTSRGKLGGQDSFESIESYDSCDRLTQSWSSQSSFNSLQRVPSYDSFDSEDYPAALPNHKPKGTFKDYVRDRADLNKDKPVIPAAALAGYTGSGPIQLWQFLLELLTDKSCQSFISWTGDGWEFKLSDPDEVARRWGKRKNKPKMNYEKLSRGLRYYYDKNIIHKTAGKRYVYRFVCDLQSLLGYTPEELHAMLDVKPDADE

RUNX1 [2] = target: RUNX1 (UniProt Q01196); assay: RUNX1 binding intensity (PBM fluorescence), RUNX1 alone (arbitrary fluorescence units); higher = stronger binding; conditions: RUNX1 concentration 2 nM; ETS1 concentration 0 nM
Method: (§1)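 Cooperative gcPBM on 36-bp genomic probes with neighbouring ETS1 and RUNX1 sites. Recombinant human RUNX1 (2 nM) was incubated alone or with ETS1 (25 nM) and detected with anti-RUNX1 antibody plus Alexa488 secondary. Values are medians over 4 replicate spots; the RUNX1+ETS1 data were normalised to the RUNX1-only data. The probes sit in constant array flanks that are not printed.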

ETS1 [3] = target: T1, ETS1; assay: ETS1 binding intensity (PBM fluorescence) in presence of RUNX1, normalised to ETS1-only experiment (arbitrary fluorescence units); higher = stronger binding; conditions: ETS1 concentration 1 nM; RUNX1 concentration 25 nM
RUNX1 [4] = target: RUNX1 (UniProt Q01196); assay: RUNX1 binding intensity (PBM fluorescence) in presence of ETS1, normalised to RUNX1-only experiment (arbitrary fluorescence units); higher = stronger binding; conditions: RUNX1 concentration 2 nM; ETS1 concentration 25 nM
Method: as §1
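Wherever RUNX1 binding intensity (PBM fluorescence) in presence of ETS1, normalised to RUNX1-only experiment is given: Full-length recombinant human ETS1 or RUNX1 bound to double-stranded 36-bp genomic probes on microarrays, detected by protein-specific primary antibody and Alexa488 secondary, spot fluorescence as median of four replicate spots.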
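Wherever RUNX1 binding intensity (PBM fluorescence), RUNX1 alone is given: Full-length recombinant human RUNX1 bound to double-stranded 36-bp genomic probes on a high-density microarray, scored as Alexa488 fluorescence per spot via anti-RUNX1 antibody, median of four replicate spots.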

Sequence of RUNX1 (Q01196 whole entry): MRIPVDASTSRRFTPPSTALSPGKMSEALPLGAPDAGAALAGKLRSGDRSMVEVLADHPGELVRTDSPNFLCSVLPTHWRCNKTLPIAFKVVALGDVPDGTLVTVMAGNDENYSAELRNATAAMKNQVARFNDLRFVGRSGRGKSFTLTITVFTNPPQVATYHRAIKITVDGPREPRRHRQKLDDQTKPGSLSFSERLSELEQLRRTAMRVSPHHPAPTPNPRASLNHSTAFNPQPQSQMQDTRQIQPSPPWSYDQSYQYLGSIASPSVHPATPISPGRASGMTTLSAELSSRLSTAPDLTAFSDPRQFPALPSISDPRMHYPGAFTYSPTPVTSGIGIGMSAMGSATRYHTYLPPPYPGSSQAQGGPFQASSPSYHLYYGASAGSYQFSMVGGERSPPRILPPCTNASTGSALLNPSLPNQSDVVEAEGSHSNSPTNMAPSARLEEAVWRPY

Sequence	ETS1 binding intensity (ETS1 [1])	RUNX1 binding intensity (RUNX1 [2])	ETS1 binding intensity (ETS1 [3])	RUNX1 binding intensity (RUNX1 [4])
CCCTGAGCACTTCCCCGTAAGGCTGCGGTGCACGGG	337	871	460	844
CCCTACTCAGGAGGATGTGGTTGGAGAACCCGCTGA	815	755	2260	1300
CTGCGCGGCCGGAAGTCGGCGGTTTCCCAGACGACG	20800	759	30000	2820
TTTCTGACTTCCTGTGTGCTTCAGAAACCTCAATGA	2020	830	2570	2110
CTTGCTTAACGCTTCCTGAGGGGTGGTTTGGGTTTT	448	837	369	953
TTCTTCCGGCAACTGCTGCTGAGGCTGCGGTGGCGG	455	799	899	2050
CCCGGAGGACGTCCGGCCTCTGTGAGCCGCAACCTT	440	838	561	1370
CTGCTGCCGCGAACAGGAAACCACTACAATCAGGAG	2840	816	4530	1100
GGACTCTGGCAGGAAGCTGTTTGTGGTTGTCACACC	3140	796	11000	1150
GCTGCCGGAAAAGGCGCCGAGGTAACCGCCTCACTT	479	903	496	1020
ATGGGGAACGGGAAATACGGCGGGAACCACAATCGC	734	777	1700	1020
CCACCACTCTAAGCAGGATGCGGTGCGACCCAAGAG	1390	815	2470	972
GCCCCAGCCCCCGGATGTGGTGACAGAATCGATACT	3220	811	6050	4060
TACAGCTGGAACGTCCTGTGGTTAACATTCTGCTCT	423	1130	568	1970
CCTCACTAACATCCTGTTGAGGTGTCCCACAAACCA	1110	801	1090	1490
GCCCACTTCCTGCCGTAAGAGAAAACCACTAACACA	890	1970	2190	4760
CCGCGAGCCGTCACTTCCTGTGGGCTGGGCCGAGCC	1910	924	2470	1940
TGGAAGGCCGGAAAAGGTTTACCACCACACTCCGGT	1850	791	3690	1320
CCCTGGACGGGAAGCGGCGGCCAGATCCGCAAGCCC	584	808	747	940
AAGGGAGCCGCCCGGAAACCGCGCGGCAAAGATGCC	1560	734	2940	1050
GCCACTTCCGGTCACTCCCCGCTGCGGCCTCGCGCT	7030	1190	8280	3940

Sequence	ETS1 binding intensity (ETS1 [1])	RUNX1 binding intensity (RUNX1 [2])	ETS1 binding intensity (ETS1 [3])	RUNX1 binding intensity (RUNX1 [4])
ATGTACATAGATACAGGATGTGGGTTTGTTACAAAG	7940	746	24400	3400
CCCAGCCGAGGGAGGAAGCCTGCGGTCACTGCCATC	402	1640	2740	3190
AGTGGCTACCACTTCCTTCTCTTACCACAGTTCCTT	442	1550	607	4520
GGGGCTCCGCAGGAAGTAGGGCTCCCACAACTTTGC	2970	664	2310	1040
AGCGGCTGCACAGGAAGTTGGTTTTCACAAAGGCAA	5520	658	6650	1190
ACGTCTGTTTCCTGTGATTGAAACCGCAAGAAGAAG	783	4510	2250	18500
TTACGTTAAGGAGGAAACTCTGTGGTTAAACTGTAG	597	1230	2050	1810
AAGTGGAGAGCGGAAGTGAGCTGTGGGTGACTGCAG	6780	759	8400	1240
CAGGTTGTTGAGGATGTGGAGAAACCGCAACCTCGT	581	3670	7360	6690
TGGCTTATCCTAACAGGAAGTGGTTTATCTGATCCT	16100	767	31300	2390
ATGTTTGGGGCCGGAAGTGGGTTGGAGGTGTGGCGG	24700	706	23800	2830
GGTCTCACCGCTCTTCCGCTTGCGGTTTCGGGGGCC	780	2320	5370	4570
AGACCCGGAAGAACTTGTCCCAGTGTTGACCACACC	505	870	1100	938
GTGGGGAGAGGCAGGAAACCGCTGCCGCCGACGGGG	3550	807	4730	1030
GCGCTACAGGAACTTCCTGCGCGGTTGCTGTCGTTG	1360	702	1570	1180
GCCTGCAGCTTCTTCCTGTGGCTTCTGCATCTCAGG	4420	783	3930	1320
GCAGAAGGATTTCCTGTTTCAGGCAACCACAGCGAC	1630	773	2450	1510
GCACTGTGGGAGGAAGTGGGTATGTGGTGAGCTCTT	1650	856	4990	1560
CAGATCTGAAAGGGAAGTGGTTTCAAGAGGGTTCTT	967	729	1130	865
AAAGTAGGTCCGGTCCGCGGGTGCGGTCGGGCATGC	427	686	545	878
GTTGTCTTCTTCCTGAGTAAACCGCAGTGCAGAGAA	456	5250	1120	6380

Sequence	ETS1 binding intensity (ETS1 [1])	RUNX1 binding intensity (RUNX1 [2])	ETS1 binding intensity (ETS1 [3])	RUNX1 binding intensity (RUNX1 [4])
TCCAGCGGAAGGGGGCATCTTTGCGGCAGAGGCAGC	470	764	431	979
GAGCCTGTTGCTTCCGGTTCAGAGCCCACATGCTGG	3070	736	3370	1940
CACTTCCTCTGTGACTGCAGGTTTCCAACCACAAGC	601	988	1510	2370
GGGCCAGAGACGCCGGAAGTGACCGCGCGGTGCGCC	11700	729	18400	1210
GTCTTTCACTCCACTTCCGCCCCCACAAAACATACA	2850	6600	3620	6600
GTTTCCACTTCCTGCTGTGCAGCAGTACCACCAAGA	1000	992	1030	2800
CGCCTGCCCCACTTCCGCCCGGACCCGCAGCCCCTA	2450	1240	3210	3610
GGCCAACGAGAGCGCTTCCGGCCGCAGCCACGGCGG	1950	735	3000	1420
AGCGCCCCATCCCGCGGATGTGGTAAAGCTTCGCGC	658	788	4400	1570
CGTTCTCTCATTTCCTGTGTGCACCCACATGAACCA	3340	1740	3230	2920
ATCAGAGCGGAAATCTCAGTCTTGTGTGGGGACCTG	1960	647	1820	919
CTCTAGAGGCTTCCTGCCCAACCACCAAGAAAAAGC	598	817	668	1180
CCATATCTGGCTTCCTAAGGAGGAACCACAAACCGT	375	1040	828	1080
CACCTCACAGCCCGGATACAAACCGCCTACCCGCCC	780	1300	980	1230
AAGTTTTGGGTTTTCCGCCCACAGCCGCCGAAAGTG	630	888	684	1090
AACTGCCTGGTGGCCGGAAACCGCTGGAGGGAGGGC	4740	793	10100	1130
CTGTTTCCGAGTAAAGTAGGGTGTGTGGGTCACATG	456	872	395	929
TTGTCTGCATCCTGTGCTGTGTGGTAGCTCTGGGTT	510	702	541	1490
ACACAGAGAGTGAGAGGAAGTGGTTTAGAGATGAGA	2440	769	3210	1050
GCAACAGGAAGGACCAAGTCCCCTCCCGCAATTTTA	627	888	955	1020
ATCAGTCAACTTCCCCCACTCCCTCCCACAAAGAAA	1010	1400	979	1300

Sequence	ETS1 binding intensity (ETS1 [1])	RUNX1 binding intensity (RUNX1 [2])	ETS1 binding intensity (ETS1 [3])	RUNX1 binding intensity (RUNX1 [4])
GTTTAACAGGAAACCCTGCAGACCACAGGTTCTGTC	1220	807	3630	1680
GCCATCCAGGAAGTACAGACTCCCTGACCGCACTGA	1030	1140	5400	2110
GTGGTCTCTCCCGGAAAAACCACTTCCACCGAGAAC	932	861	1440	1270
AGTTTCTTCTTTCCGGTGGGTTTGTGGTCTTGCTGA	1160	1390	2990	2770
TTCAGTCCTGGTTTCCTGTGGTTCTAGGATCTTTAT	903	828	957	1440
CCGCCGCGCGCCGGATGCTAAGACCGCGATTTCCCC	4180	781	7590	1110
CCCTGGGGCCCCACTTCCTTGCCCACAAGAAAGGAC	395	1020	446	1360
GGCCCTTCTGGGGCAGGATGTGGTGCCTGCCAAAGG	4650	707	6110	891
CAGCGGAAGAAAGACCTGCCACCTCCACCACAAAGA	440	1000	471	925
TGAGGAGAGCGAGGAAGTGGTTTTCTCTTCGCACAG	691	746	1080	948
CCTGCTGCTTCCGCCCGGAGTTGTTGTGGGCTCCAG	643	806	661	1870
ATGTCCCCAGGAGGATGTGGTGTGTCCACAGGAGGA	759	742	1650	875
CCTTGCTGCAGGATGCTCTAACCACAAGCCCAGGAG	528	2370	2720	5330
GACTCCCTCAGCGGATGCGGGTGCTGCTGCTGCTGC	1290	743	1400	1250
ACCTCATCCTGCTGTTCTTGTGTGTGGTTGAGCAGT	453	944	432	1340
AGAACAGCAGGAAATAAATACCCACCTCAGGACTGC	959	822	1050	887
TGATAAAACACAGGATGTGGTAAGGGAGCTGGCCAA	3350	682	14200	4550
GGCCCGGCCGGAAGAAGCCACCTCCCCCGCACGCGT	2410	849	2860	1240
